# Screening data deposited in PubChem BioAssay by Broad Institute.
# This excerpt belongs to a sample that is enriched for hits.
# ERAP1 HTS inh = blocks human ERAP1 aminopeptidase activity | AID 652197 | recombinant ERAP1, Leu-AMC fluorescence, 60 min | 0.15% of 340,000 active | inhibition, % at 10.7 µM;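 active means mean replicate inhibition of at least 30%, or all replicates individually reaching that 30% level; inactive means mean below 30% and not every replicate reaching it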;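 further: 0% = neutral control wells and 100% = L-leucinethiol positive control wells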
# PDI inh = PDI (human) enzyme inhibition; AID 588391; PDI insulin aggregation turbidity, A650, 90 min; 0.052% of 350,000 active; inhibition, % at 10 µM;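 active means mean inhibition across replicates of 30% or more, whatever share of single replicates reach that level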
# Target sequence (P07237 whole entry, looked up): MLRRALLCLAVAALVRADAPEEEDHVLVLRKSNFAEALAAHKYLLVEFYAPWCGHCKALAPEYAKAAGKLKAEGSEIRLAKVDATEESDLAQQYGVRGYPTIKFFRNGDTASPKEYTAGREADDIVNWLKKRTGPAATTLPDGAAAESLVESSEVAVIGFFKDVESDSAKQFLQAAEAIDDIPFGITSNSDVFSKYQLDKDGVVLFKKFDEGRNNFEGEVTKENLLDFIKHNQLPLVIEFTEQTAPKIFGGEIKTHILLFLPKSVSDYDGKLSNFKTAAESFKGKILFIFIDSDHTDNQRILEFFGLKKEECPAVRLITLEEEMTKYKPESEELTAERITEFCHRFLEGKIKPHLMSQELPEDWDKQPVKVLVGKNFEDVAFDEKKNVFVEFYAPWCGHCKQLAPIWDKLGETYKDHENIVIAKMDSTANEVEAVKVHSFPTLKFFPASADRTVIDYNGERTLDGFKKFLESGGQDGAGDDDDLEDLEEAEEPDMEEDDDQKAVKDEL
# HDAC3 inh = human HDAC3 inhibition | AID 2718 | 0.15% of 320,000 active | inhibition, % at 8.3 µM | recombinant HDAC3, fluorogenic peptide/trypsin coupled, fluorescence; in the data active means inhibition above about 26%, passing the limit was not always enough
# ERp5 block = blocks human ERp5 reductase activity on insulin. Q15084. ERp5 insulin aggregation, absorbance 650 nm, 90 min. inhibition, % at 9.99 µM. 0.05% of 350,000 active. AID 651711;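 active means mean replicate inhibition above about 25%, with every replicate also reaching it, limit read from the data, passing the limit was not always enough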
# SIRT5 inh = sirtuin-5 (human) deacylase inhibition; inhibition, % at 15 µM; Q9NXA8; Purified SirT5, succinyl-peptide AMC, trypsin-coupled fluorescence; 1.1% of 330,000 active; in the data active means inhibition above about 15%
# * = called active by the depositor; nt = no result given; ! = repeats disagree.
SMILES,ERAP1 HTS inh,PDI inh,HDAC3 inh,ERp5 block,SIRT5 inh
COc1ccc(NC(=O)Nc2cccc3c2O[C@@H](CN(C)Cc2ccc(Oc4ccccc4)cc2)[C@@H](C)CN([C@@H](C)CO)C3=O)cc1,1,nt,nt,-3,15*
CC(C)N1C(=O)[C@@]2(Cc3ccccc31)c1ccccc1C(=O)N(Cc1ccccc1)[C@H]2c1ccc(CO)cc1,1,nt,nt,1,1
CCC(=O)N[C@H]1C[C@@H]2O[C@@H](CO)CC[C@@H]2O[C@@H]1CCc1ccc(C#CCc2ccccc2)cc1,-5,nt,nt,0,0
CCC(=O)Nc1ccc2c(c1)OC[C@H](C)N(Cc1ccncc1)C[C@@H](C)[C@H](OC)CN(C)C2=O,5,nt,nt,-6,4
C[C@H](O)C#Cc1ccc2c(c1)O[C@@H](CN(C)Cc1ccccc1)[C@H](C)CN([C@@H](C)CO)S2(=O)=O,4,nt,nt,15,4
COc1ccccc1CNC(=O)C[C@@H]1CC[C@@H]2[C@H](COC[C@@H](O)CN2C(=O)Nc2ccccc2)O1,-3,nt,nt,1,1
COCCCN1C(=O)C(CC(=O)NC(c2ccccc2)c2ccccc2)CC(C(=O)N2CCOCC2)=C1C (stereo not drawn),nt,-4,nt,7,29*
C[C@@H]1CCCCO[C@H](CN(C)Cc2ccccc2)[C@H](C)CN([C@H](C)CO)C(=O)c2cc(NC(=O)Cc3ccccc3)ccc2O1,-2,nt,nt,-5,16*
CCOC(=O)CSC(=S)NC(=O)c1ccc(OC)cc1,nt,2,79*,nt,nt
NS(=O)(=O)c1ccc(CCNC(=O)CCS(=O)(=O)c2ccc(Br)cc2)cc1,0,-10,-1,-2,16*
COc1ccc(S(=O)(=O)N(C)C[C@H]2Oc3ccc(NC(=O)Nc4ccc(F)cc4)cc3C(=O)N([C@H](C)CO)C[C@H]2C)cc1,2,nt,nt,5,21*
CC1CN(CCOc2ccccc2-c2ccccc2)CC(C)O1 (stereo not drawn),3,11,3,0,31*
CCOc1[nH]n(-c2ccccc2)c(=O)c1C=Nc1ccc(C)cc1,1,-6,8,6,18*
CCCN(C)C[C@H]1OCCCC[C@@H](C)Oc2ccc(NC(=O)Nc3ccc(OC)cc3)cc2C(=O)N([C@@H](C)CO)C[C@H]1C,2,nt,nt,-1,1
Clc1cc(Br)ccc1OCCN1CCOCC1,3,8,4,-3,26*
CC(C)OCCCn1c(SCC(=O)N2CCCC2=O)nc2ccccc2c1=O,-2,-11,15,3,-2
O=S(=O)(N[C@@H]1CC[C@@H](CCn2cc(Cc3ccccc3)nn2)O[C@H]1CO)c1ccccc1F,3,nt,nt,3,20*
Cc1nc(SCc2cccc(C(=O)O)c2)nc2c1CCCC2,-4,18,5,1,52*
COC(=O)c1cc(S(=O)(=O)NCc2ccccc2)c[nH]1,-2,7,0,2,-4
CCCCN1CC(=O)N2[C@H](c3ccc(OC)cc3)[C@@H]3C(=O)N(CC)C(=O)[C@@H]3[C@]2(Cc2ccccc2)C1=O,2,-2,12,7,27*
CO[C@H]1CC[C@@H]2CCOc3c(C#N)cccc3C(=O)N(C)C[C@H](C)C(=O)N(C)C[C@@H]1O2,3,nt,nt,-3,20*
NS(=O)(=O)c1cccc2c1c([N+](=O)[O-])cc1nc(O)c(O)nc12,11,0,2,-3,16*
C[C@H](CO)N1C[C@H](C)[C@@H](CN(C)CC2CC2)Oc2ccc(NC(=O)Cn3cnnn3)cc2CC1=O,2,nt,nt,3,1
CCOC(=O)N(C)C[C@H]1OCc2ccccc2-c2ccccc2C(=O)N([C@H](C)CO)C[C@@H]1C,2,nt,nt,-4,21*
